{
  "source": "PubChem BioAssay (EPA / NIEHS)",
  "note": "Results filed as inconclusive are left out. Calls of active or inactive are those of the source. How the source made its calls: active means hit-call score of the fitted dose curve at least 0.9, where 1 is the maximum; inconclusive means response in the unintended direction; inactive means score below 0.9.",
  "data": [
    {"assay": "ACEA_ER_80hr: ACEA Biosciences xCELLigence Real-Time Cell Analysis on Estrogen Receptor Agonism for Proliferation (AID 2282667)", "details": "T47D proliferation, impedance (xCELLigence), 80 h", "how_it_was_run": "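T-47D cells monitored by electrical impedance (xCELLigence) with compound present throughout; 80 h timepoint, positive-direction fitting versus DMSO. Eight-point 1:4 dilutions from 100 uM final, duplicate plates.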", "values": [
      {"smiles": "O=C(O)C1=NN(c2ccc(S(=O)(=O)O)cc2)C(=O)C1", "outcome": "inactive"},
      {"smiles": "CCC(=O)OC/C=C(\\C)CCC=C(C)C", "AC50": "91.6 nM (active)"},
      {"smiles": "O=C(O)c1cc2ccccc2cc1O", "outcome": "inactive"},
      {"smiles": "CCCCCCC(C)O", "note": "(configuration not stated)", "outcome": "inactive"},
      {"smiles": "CC(=O)c1ccc(C)cc1", "outcome": "inactive"},
      {"smiles": "N=C1N=C(N)c2ccccc21", "outcome": "inactive"},
      {"smiles": "COc1ccccc1NC(=O)CC(C)=O", "AC50": "10300 nM (active)"},
      {"smiles": "CCCCCCCCCCCCCCCCCC(=O)OCCCCCCCCCCCCCC(C)C", "outcome": "inactive"},
      {"smiles": "CC1=C(C=O)C(C)(C)CCC1", "AC50": "3650 nM (active)"},
      {"smiles": "CCCO", "outcome": "inactive"},
      {"smiles": "NC(N)=S", "AC50": "1290 nM (active)"},
      {"smiles": "CC/C=C\\CCOC(C)OCC", "note": "(configuration not stated)", "outcome": "inactive"},
      {"smiles": "CC(C)C(=O)c1ccccc1", "outcome": "inactive"},
      {"smiles": "CC(C)(C)c1ccc(S)cc1", "outcome": "inactive"},
      {"smiles": "CC/C=C\\CCCCO", "outcome": "inactive"},
      {"smiles": "NCCN1CCNCC1", "AC50": "10800 nM (active)"},
      {"smiles": "C=C(C)C(=O)OCCOCCOC(=O)C(=C)C", "outcome": "inactive"},
      {"smiles": "CC/C=C/CCCCCCCCCCOC(C)=O", "outcome": "inactive"},
      {"smiles": "CN(C)CCC=C1c2ccccc2CCc2ccccc21", "AC50": "124 nM (active)"},
      {"smiles": "O=C1Cc2ccccc2C1", "outcome": "inactive"},
      {"smiles": "CCCCCCCCCC(=O)OCC", "outcome": "inactive"},
      {"smiles": "CCCC(O)C(CC)CO", "note": "(configuration not stated)", "outcome": "inactive"},
      {"smiles": "O=C(O)c1ccccc1O", "outcome": "inactive"},
      {"smiles": "c1ccc(Sc2ccccc2)cc1", "outcome": "inactive"},
      {"smiles": "CCOCC(C)O", "note": "(configuration not stated)", "outcome": "inactive"},
      {"smiles": "CCCCCCCCSCc1cc(C)c(O)c(CSCCCCCCCC)c1", "outcome": "inactive"},
      {"smiles": "CC(=O)OC/C=C(C)/C=C/C=C(C)/C=C/C1=C(C)CCCC1(C)C", "outcome": "inactive"},
      {"smiles": "c1ccc2c(c1)-c1ccc3ccc4cccc5cc-2c1c3c45", "outcome": "inactive"},
      {"smiles": "CC(C)OB(OC(C)C)OC(C)C", "outcome": "inactive"},
      {"smiles": "CCCOC(=O)CC", "outcome": "inactive"},
      {"smiles": "C=CC(O)CCCCC", "note": "(configuration not stated)", "outcome": "inactive"},
      {"smiles": "O=S(=O)(O)c1cc(S(=O)(=O)O)c2c(N=Nc3ccccc3)c(O)ccc2c1", "outcome": "inactive"},
      {"smiles": "CC(=N[Si](C)(C)C)O[Si](C)(C)C", "AC50": "60.3 nM (active)"},
      {"smiles": "O=c1cc[nH]cc1", "outcome": "inactive"},
      {"smiles": "CC(=O)Oc1c(C)c(C)c2c(c1C)CC[C@@](C)(CCC[C@H](C)CCC[C@H](C)CCCC(C)C)O2", "outcome": "inactive"},
      {"smiles": "C=C(F)C(=O)OC(C(F)(F)F)C(F)(F)F", "outcome": "inactive"},
      {"smiles": "CC1COC(=O)O1", "note": "(configuration not stated)", "outcome": "inactive"}
    ]}
  ]
}
